Results taken from the supplement of paper PMC10338343.
± gives the standard deviation. Over roughly 8,200 sequences, “pre-steady-state target cleavage rate” has its median near 0.024; the highest 2% begin near 1.3. What follows is part of a selection rich in the highest values, with near analogues and random picks from the rest.

Test system: MIWI (PIWIL1) piRISC loaded with L1MC piRNA (30 nt)
Experiment: pre-steady-state target cleavage rate (min^-1); MIWI and MILI are mouse PIWI proteins and EfPiwi is from a freshwater sponge; tags in brackets are library labels; higher = faster piRNA-guided slicing of the target
Conditions: guide: L1MC piRNA 5'p-UAACUAAAUACUAUGCAAGCUGUAGGUCCU
Summary of the method: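 Active affinity-purified piRISC (1 nM) loaded with one synthetic guide was mixed with a transcribed, DNA-blocked target RNA library (0.1 nM), with or without 500 nM GTSF1 partner protein, in HEPES–potassium acetate buffer at 33 °C for 0–8 or 0–960 min. Uncleaved targets were sequenced, normalised to depth and to weakly complementary targets, and pooled across three trials, with k3 capped at 0.0001 min^-1. The pre-steady-state cleavage rate was determined with a burst-and-steady-state fit.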

[1] = auxiliary factor: 500 nM mouse GTSF1
[2] = auxiliary factor: none (no GTSF1)

Sequence	pre-steady-state target cleavage rate [1]	pre-steady-state target cleavage rate [2]
UCCUGGAUGUGCUUGCAUAGUAUUUAGGUUA	0.191 ± 0.02	0.0232 ± 0.0058
UGGACCUACAGCAAGCAUAGUAUUUACAAA	0.273 ± 0.051	
AGGACGUACAGCUUGCUUAGUAUUUAGUUA	1.31 ± 0.055	0.0487 ± 0.0095
UCGACCUACAGCUGCAUAGUAUUUAGUUA	1.3 ± 0.079	0.00665 ± 0.0025
AGGACGUACAGCUUGCAUAGUAUUUAGAAA	0.432 ± 0.06	0.0172 ± 0.0052
UCCACCUACAGCUUGCAUAGUAUUCUAGUUA	0.633 ± 0.067	0.0214 ± 0.0052
UCCUGGUAGACCUUGCAUAGUAUUUAGUUA	0.46 ± 0.042	0.00968 ± 0.0029
UCCUGCUACAGCCUGCAUAGUAUUUAGUUA	0.976 ± 0.05	0.0598 ± 0.011
UGGACCAACAGCUUGCAUACUAUUUAGUUA	0.419 ± 0.017	0.0377 ± 0.0075
UCCUGCUACAGCUUGCAUAGAUUUUAGAAA	0.00439 ± 0.0033	
UCCUCCUACAGCUUGCAUGUAUUUAGUUA	0.428 ± 0.051	0.00445 ± 0.0018
UCCUGGUACUGCUUGCAAAGUAUUUAGUUA	0.46 ± 0.036	0.0221 ± 0.0052
UCGACCUACUGCUUGCAUAGUAUUUAGUUA	1.41 ± 0.035	0.0694 ± 0.011
AGGACCUACAGGUUGCAAAGUAUUUAGUUA	1.21 ± 0.045	0.0226 ± 0.0041
UGGACCUACAGCUUGCAUAGUAUUUAGUA	0.885 ± 0.062	0.0273 ± 0.0069
UCCUGCAACAGCUUGCAUUGUAUUUAGUUA	0.964 ± 0.068	0.0397 ± 0.01
UCGACCUACUGCUUGCAAAGUAUUUAGUUA	1.33 ± 0.037	0.051 ± 0.01
ACGACCUACAGCUUGCAUAGUAUUUUCAAA	0.618 ± 0.067	0.00505 ± 0.004
UCCUCCUACAGCUUGGAUAGUAUUUAGUUA	1.44 ± 0.045	0.0511 ± 0.0092
UCCUCCUACAGCGUGCAUAGUAUUUAGUUA	1.4 ± 0.042	0.0379 ± 0.0072
UCCUGGAUGUCGUUAGCAUAGUAUUUAGUUA	0.0102 ± 0.0036	

Sequence	pre-steady-state target cleavage rate [1]	pre-steady-state target cleavage rate [2]
UCGACCUACAGGUUGGAUAGUAUUUAGUUA	1.16 ± 0.11	0.0308 ± 0.0056
UCCUGGUACAGUUUGCAUAGUAUUUAGUUA	0.706 ± 0.044	0.0392 ± 0.0063
UCCACCUACCGCUUGCAUAGUAUUUAGUUA	1.11 ± 0.05	0.0544 ± 0.0086
UCCUCGUACAGCUUGCAUAGUUUUUAGUUA	0.478 ± 0.013	0.0475 ± 0.011
UCCUGGAUGAGCUUGCAUAGUAAUUAGAUA	0.136 ± 0.034	0.00679 ± 0.0036
AGGUCCUACAGCUUGCUUAGUAUUUAGUUA	1.54 ± 0.069	0.0542 ± 0.011
UCCUGCUACAGCUUGCAAAGUAUUUAGUUA	0.619 ± 0.037	0.03 ± 0.0055
UCCACCUACUGCUUGGAUAGUAUUUAGUUA	1.14 ± 0.049	0.0503 ± 0.0082
UGGACCUACACCUUGCAUAGUAUUUUCAAA	0.327 ± 0.05	0.00389 ± 0.0023
UCGUCCUAGAGCUUGCAUAGUAUUUAGUUA	0.957 ± 0.041	0.0436 ± 0.0072
UCCACCUACAGCUCGCAUAGUAUUUAGUUA	1.11 ± 0.043	0.0579 ± 0.012
UGGACCUACAGCUUGCUUAGUAUUAAGUUA	0.454 ± 0.041	0.012 ± 0.0028
UCCUGGAUCAGCUUGCAUAGUAUUUAGUUUA	1.64 ± 0.071	0.0415 ± 0.011
UCCUGGAUCAGCUUGGAUAGUAUUAAGUUA	0.258 ± 0.033	0.0129 ± 0.0046
UCGACCUAGAGCUUGCAUAGUAUUUAGAAA	0.441 ± 0.048	0.00689 ± 0.0021
UCCUGGAUGUGCAUGCAUUGUAUUUAGUUA	0.00495 ± 0.0033	
UCCUGGAUCAGCUUGCAUAGUAUUUUAGUUA	0.979 ± 0.05	0.0222 ± 0.0046
UCCACGUACAGCUUGCAAAGUAUUUAGUUA	1.19 ± 0.054	0.0439 ± 0.009
UCGACCUACAGGUUGCAUAGUAUUUACAAA	0.183 ± 0.026	
UGGACUCUACAGCUUGCAUAGUAUUUAGUUA	1.4 ± 0.066	0.0856 ± 0.017
UCCUGGUACAGCUUGCAUAGUAUUCUAGUUA	0.442 ± 0.092	0.00651 ± 0.0028

Sequence	pre-steady-state target cleavage rate [1]	pre-steady-state target cleavage rate [2]
UCCUGCAACAGCUUGCAUAGUAUUUAGUUA	1.57 ± 0.12	0.0696 ± 0.017
UCGACCUACAGCGUUGCAUAGUAUUUAGUUA	1.21 ± 0.073	0.0561 ± 0.01
UCCAACCUACAGCUUGCAUAGUAUUUAGUUA	1.05 ± 0.037	0.055 ± 0.0073
AGGAGCUACAGGUUGCAUAGUAUUUAGUUA	1.17 ± 0.075	0.0502 ± 0.0084
UCCUCGAACAGCUUGCAUAGUAUUUAGUAA	0.982 ± 0.042	0.0424 ± 0.008
AGGACCUUGUGCUUGCAUAGUAUUUAGUUA	0.869 ± 0.046	0.0654 ± 0.012
AGGACUCUACAGCUUGCAUAGUAUUUAGUUA	1.28 ± 0.069	0.0617 ± 0.011
UCCACCUACAGCUUGCAUAGUAUUUAGGUUA	0.409 ± 0.062	0.0153 ± 0.0045
AGCACCUACAGCUUGCAUAGUAUUUAGUAA	0.974 ± 0.12	0.197 ± 0.062
UGGACCUACAGCAUCCAUAGUAUUUAGUUA	0.102 ± 0.017	0.00273 ± 0.002
ACGACCUACAGCUUGCAUAGUAUUUAGUUA	1.56 ± 0.064	0.0997 ± 0.017
UCGACCUACCAGCUUGCAUAGUAUUUAGUUA	1.29 ± 0.064	0.0725 ± 0.016
UCCAGCUACAGCUUGGAUAGUAUUUAGUUA	1.31 ± 0.12	0.0456 ± 0.0069
UCCUGCUGCAGCUUGCAUAGUAUUUAGUUA	1.27 ± 0.058	0.0512 ± 0.011
UCCUGGAUCAGCAUGCAUAGUAUUUACAAA	0.156 ± 0.034	
UCCACCUACACCAUGCAUAGUAUUUAGUUA	0.719 ± 0.036	0.0161 ± 0.003
UCCUGGUACUCGUUGCAUAGUAUUUAGUAA	0.0165 ± 0.0088	
AGGUGGUACAGCUUGCAUAGUAUUUAGUAA	0.645 ± 0.065	0.04 ± 0.0068
AGGACCUACAGCUUGCAUACUUUUUAGUUA	0.0575 ± 0.011	0.00783 ± 0.0023
